Assay outcomes deposited in PubChem BioAssay by National Center for Advancing Translational Sciences (NCATS).
Cycloheximide cs: counter-screen for Shiga toxin inhibitors: cycloheximide protein synthesis inhibition. cell reporter, cycloheximide protein synthesis inhibition counterscreen. max response, %. 300,000 compounds, 12% hits; in the data active = max response mostly above about 13%, no sharp cut-off; inactive = mostly below about 14%; also: read at 38.3 µM for the half of the compounds with a filed dose; 0% is about no effect
MARV entry inh: inhibitors of Marburg virus binding or cell entry. Marburg virus pseudotyped entry inhibition, cell reporter. Potency, µM (doses to about 37.8 µM), without a hit: at the highest dose activity change, negative = inhibition, usual class: inhibitors. 300,000 compounds, 1.8% hits. AID 540276; calls by dose curve; tested in HEK293 cells; also: potency is read from the fitted curve at half-maximal effect; % is scaled to controls: 0 for no effect and ±100 for the full control effect
Lassa entry inh: blocks Lassa virus binding to or entry into cells. Lassa virus pseudotype entry inhibition, cell reporter. Potency, µM (highest dose often 37.9 µM), for inactives: at the top dose activity change, negative = inhibition, usual class: inhibitors. 300,000 compounds, 1.2% hits. AID 540256; calls by dose curve; tested in HEK293 cells; also: potency is read from the fitted curve at half-maximal effect; % is scaled to controls: 0 for no effect and ±100 for the full control effect; nearly all actives have a fitted effect of over 50% in size
Shiga inhibitor: blocks Shiga toxin action in Vero cells | AID 2315 | Vero cells, Shiga toxin protein synthesis inhibition reporter | inhibition, % at 38.7 µM | 290,000 compounds, 9.2% hits; in the data active = inhibition mostly above about 28%, no sharp cut-off; inactive = mostly below about 43%; also: 0% is about no effect
Numbers without * were called inactive; i = inactive; ? = inconclusive; nt = not tested or not shown; [ ] = dose if it differs, or a comment. Compounds with a hit are over-represented: about 12% of the library has one in this group of screens.

SMILES	Cycloheximide cs	MARV entry inh	Lassa entry inh	Shiga inhibitor
O=C(c1ccco1)n1nc(-c2ccccc2)nc1NCc1ccco1	7.1	15.3%	-1.6%	14.3
COc1ccc(C2N(c3ccc4c(c3)OCCO4)C(=O)C2(F)F)cc1OC (stereo not drawn)	1.5	14.5%[46.1 µM]	-11.7%	-2.4
COc1ccc2nc(N(Cc3ccccc3)C(=O)CCNC(C)=O)sc2c1	21.5	-17.9%[46.1 µM]	?	43.9*
Cn1c(SCC(=O)c2ccc(F)cc2)nnc1-c1ccccc1N	46.9*	-12.9%[46.1 µM]	-2.7%	122.9*
CC(=O)Nc1ccc(NC(=O)c2oc3c(c2C)-c2nn(Cc4ccccc4Cl)cc2CC3)cc1	nt	nt	19.6%[46.1 µM]	nt
O=C(NC(=S)Nc1ccc(N2CCCCC2)cc1)c1ccc2c(c1)OCCO2	58.2*	4.9%	?	97.7*
COC(=O)C1=C(C)N(C2CCCCC2)C(=O)/C1=C\c1cccs1	0.6	7.9%[46.1 µM]	-11.3%[46.1 µM]	-1.3
CCOC(=O)c1cnc(SCc2nc(N)nc(Nc3ccc(F)cc3)n2)nc1N	9.5*	?	?	43.1
CO/N=C/c1ccc(Oc2ccc(C)cc2)nc1	26.8*	-1.4%	2.5%	44.9*
COc1ccccc1Nc1nc(-c2ccccc2)c(CC(=O)O)s1	nt	?	-2.2%[46.1 µM]	nt
CCC1CCCCN1C(=O)CCc1nnc(Cc2cc(OC)ccc2OC)o1 (stereo not drawn)	54.1*	?	-9.0%	92.8*
Cc1cccc(OCC(=O)OCc2cc(=O)n3nc(C4CCCCC4)sc3n2)c1	nt	nt	9.1%[46.1 µM]	nt
Nc1nonc1C(=O)N/N=C/c1ccc(-c2cccc([N+](=O)[O-])c2)o1	-5.9	-0.5%	?	-4.8
CCOC(=O)c1sc(NN=C(C(=O)OC)C(=O)OC)c(C(=O)OCC)c1C	6.6	3.0%	-15.6%	31.9*
COC(=O)/C(=C/c1c[nH]c2ccccc12)[N+](=O)[O-]	4.4	13.2%	-1.6%	-36.1
Cc1ccc(C(C)(C)C)cc1S(=O)(=O)N1CC(=O)Nc2ccccc21	-1.5	10µM*	?	-6.4
O=C(c1ccco1)N1CCN(Cc2cc(=O)c(OCc3ccc([N+](=O)[O-])cc3)co2)CC1	nt	2.0%	-0.3%	nt
COc1ccc(C(=O)c2ccccc2)c2c(O)ccc(C(=O)c3ccccc3)c12	-5.8	14.1µM*	?	-21.5
Cc1ccc(/C=C2\SC(N3CCCCC3)=NC2=O)cc1	42.4*	10.0%	?	72.8*
CN(C)S(=O)(=O)c1ccc(Cl)c(NC(=O)CN2C(=O)NC(C)(C3CC3)C2=O)c1 (stereo not drawn)	-5.6	nt	nt	-2.1
Fc1cc(NCc2ccccc2)nc(NCc2ccccc2)n1	53.4*	8.7%	8.2%	59.6*
O=C(N/N=C/c1cn(-c2ccccc2)nc1-c1cc2ccccc2o1)c1ccncc1	84.7*	?	?	131.9*
COc1ccc(S(=O)(=O)c2cc(NS(=O)(=O)c3ccc(Cl)cc3)c(C)c(C)c2O)cc1	nt	-22.6%[46.1 µM]	-6.7%[46.1 µM]	nt
CC1C(C#N)=C(N)OC2=C1C(=O)CC(C)(C)C2 (stereo not drawn)	0.8	-2.1%	12.1%	21.3
Cc1cc(C)cc(NC(=O)c2cccnc2)c1	-0.7	2.0%	-3.5%	2.0
SMILES	Cycloheximide cs	MARV entry inh	Lassa entry inh	Shiga inhibitor
CC1(C(=O)OCC(=O)c2c[nH]c3ccccc23)CC1(Cl)Cl (stereo not drawn)	53.5*	-4.1%	nt	85.5*
CCOC(=O)c1cc(C(=O)NC(C)c2ccccc2)c(C)[nH]c1=O (stereo not drawn)	-3.5	nt	nt	-2.1
Cc1ccc(C)c(NC(=S)N(Cc2ccc(Cl)cc2)Cc2ccc(C(=O)O)cc2)c1	-0.8	?	-28.6%[46.1 µM]	-13.9
CC(C)n1c(/N=C/c2c[nH]c3ccccc23)nc2ccccc21	19.7*	1.2%	3.3%	45.2
COc1ccc(-c2ccc(=O)n(Cc3ccc([N+](=O)[O-])cc3)n2)cc1	-1.3	nt	nt	-4.2
O=C(Nc1ccc2c(c1)OCO2)c1c(F)c(F)c(F)c(F)c1F	9.5	-1.8%	-23.9%	5.6
O=C(OCc1ccccn1)c1ccc(COc2ccccc2Cl)o1	30.0*	16.7%	-15.5%	34.3
COc1ccc(CCC(=O)OCC(=O)Nc2ccccc2OC(F)F)cc1OC	1.6	-8.0%[46.1 µM]	7.9%	-7.0
Cc1cc(C)cc(-n2ncc3c2CCCC3NC(=O)c2cc(C)[nH]n2)c1 (stereo not drawn)	6.6	3.55µM*	?	-40.1
COc1cccc(C(=O)CC(C(=O)O)c2ccc(F)cc2)c1 (stereo not drawn)	5.0	8.9%[46.1 µM]	-3.4%[46.1 µM]	19.7
O=C(c1cccs1)N(Cc1nc2sc3c(c2c(=O)[nH]1)CCCC3)C1CCCC1	10.9	?	3.55µM*	7.8
CCN(CC)CCCN(Cc1cc2cc3c(cc2[nH]c1=O)OCCO3)C(=O)Nc1ccc(F)cc1	14.0*	-20.3%	13.6%	78.4*
Cc1ccc(/C=C2\SC(=O)N(CCNC(=O)C3CSC4(C)CCC(=O)N34)C2=O)cc1 (stereo not drawn)	nt	9.4%	15.7%[46.1 µM]	nt
COCCn1c(C)cc(C(=O)COC(=O)c2c(C)nn(Cc3ccccc3)c2C)c1C	1.3	?	7.08µM*	-3.4
COc1ccc(C2/C=C\CN(S(=O)(=O)c3ccc(C)cc3)C(Cc3ccccc3)C(=O)N2Cc2ccc(F)cc2)cc1 (stereo not drawn)	8.8	nt	nt	-6.4
O=C(COc1ccc(Cl)cc1Cl)NNC(=O)c1cccnc1	13.7	5.9%[46.1 µM]	9.8%[46.1 µM]	25.5
CS(=O)(=O)NCCC1=CCCCC1	1.8	-0.7%	-2.8%	12.8
COc1ccc(C)cc1NC(=O)c1nn(-c2ccccc2)cc1OC	0.7	?	?	12.4
CCOC(=O)CSc1cccc2cccnc12	16.9	?	7.6%	53.3*
COc1ccc(/C=C2\C(=O)NC(=S)N2C(=O)c2ccc(C)cc2)cc1	34.8*	?	15.3%	59.3*
C=CCC(=O)NC1CC(C)(C)Cc2c1cnn2-c1ccc(C)cc1 (stereo not drawn)	5.2	nt	nt	30.5
CSc1ccccc1NC(=O)c1ccccn1	18.0*	?	?	44.7*
N/C(=N\OC(=O)C12CC3CC(CC(C3)C1)C2)c1ccncc1	7.2	-27.1%	14.0%	28.4
CN(C)c1ccc(NC(=O)c2ccc(N3CCOCC3)nc2)cc1	34.2*	nt	nt	78.6*
CCCN1C/C(=C/c2ccc3c(c2)OCO3)C(=O)/C(=C/c2ccc3c(c2)OCO3)C1	6.6	?	?	5.6
SMILES	Cycloheximide cs	MARV entry inh	Lassa entry inh	Shiga inhibitor
CCOC(=O)C1CCCN(Cc2cc(=O)oc3cc(C)ccc23)C1 (stereo not drawn)	44.1*	2.4%[46.1 µM]	nt	68.9*
CCn1c(SCC(=O)Nc2ccc3c(c2)oc2ccccc23)nnc1-c1ccc(N)cc1	35.2*	-29.9%	?	39.2
CSc1ccc(C2NN=C(c3ccccc3)S2)cc1 (stereo not drawn)	nt	2.82µM*	6.31µM*	nt
CCOc1ccc(S(=O)(=O)c2cc3cccc(OCC)c3oc2=O)cc1	nt	1.0%[46.1 µM]	10.5%[46.1 µM]	nt
Cc1ccc(Nc2nc(OC(C(F)(F)F)C(F)(F)F)nc(N3CCOCC3)n2)cc1	-3.4	1µM*	11.0%	-5.7
O=C(NC1CCCC1)C(c1cccnc1)N(C(=O)c1csnn1)c1ccccc1 (stereo not drawn)	-7.8	-1.7%[46.1 µM]	-3.0%	-5.6
CCCc1nc2ccccc2n1CC(O)COc1ccc(C(=O)OC)cc1 (stereo not drawn)	nt	?	-17.7%[46.1 µM]	nt
CCN(CC)C(=O)c1cc2sc3ccccc3c2s1	71.3*	-5.7%	?	105.9*
Cc1cccc(S(=O)(=O)c2cn(C)c3cc(N4CCC(C)CC4)c(F)cc3c2=O)c1	nt	nt	0.8%[46.1 µM]	nt
CS/C(=C/[N+](=O)[O-])Nc1cccc2c1C(C)CC2(C)C (stereo not drawn)	1.1	?	-16.2%	17.6
Cc1nn(C)c(C(=O)N2CCc3ccccc32)c1Br	-2.5	-16.3%	8.5%	-11.4
CCOC(=O)c1ccc(N2Cc3cc(C)c(C)cc3C2)cc1O	19.3*	nt	nt	16.9
